# Data published in paper PMC6792352, “Limited Chemical Structural Diversity Found to Modulate Thyroid Hormone Receptor in the Tox21 Chemical Library” (Environmental Health Perspectives, 2019).
# Where a name gives a salt, the structure may show the parent alone.
# Test system: thyroid hormone receptor (endogenous TRα and TRβ)
# Design: species or system GH3-TRE-Luc (rat pituitary); GH3-TRE-Luc luciferase reporter, antagonist mode against 1 nM T3, loss of signal, qHTS
# Settings: antagonist mode, 1 nM T3, no GH3 cytotoxicity hit, read-out: Average AC50 (uM) GH3-TRE-Antag
row,Structure (SMILES),AC50 [µM]
1,C[C@]12C=CC(=O)C=C1CC[C@@H]1[C@@H]2CC[C@@]2(C)[C@H]1CC[C@]2(C)O [Methandrostenolone],34.4
2,O=[N+]([O-])c1ccc(Oc2ccc(C(F)(F)F)cc2[N+](=O)[O-])cc1 [Fluorodifen],> 90
3,"Oc1ccc(Cl)c(Cl)c1Cl [2,3,4-Trichlorophenol]",87.3
4,C[C@@H]1[C@H]2Cc3ccc(O)cc3[C@]1(C)CCN2C [(-)-Metazocine fumarate (1:1)],50.6
5,CNC(=O)O/N=C(\SC)C(=O)N(C)C [Oxamyl],> 90
6,CNC(=O)Oc1cccc(N=CN(C)C)c1 [Formetanate hydrochloride],70.8
7,"COc1cc(CC(C)N)cc2c1OCO2 (stereo not drawn) [1-(7-Methoxy-1,3-benzodioxol-5-yl)propan-2-amine hydrochloride]",48.3
8,CC(=O)O[C@H]1CC[C@@]2(C)C(=CC[C@@H]3[C@@H]2CC[C@]2(C)C(=O)CC[C@@H]32)C1 [Dehydroepiandrosterone acetate],17.4
9,CN1C[C@H](C(=O)N[C@]2(C)O[C@@]3(O)[C@@H]4CCCN4C(=O)[C@H](Cc4ccccc4)N3C2=O)C=C2c3cccc4[nH]cc(c34)C[C@H]21 [Ergotamine D-tartrate],36.2
10,CCOP(=S)(OCC)Oc1cnc2ccccc2n1 [Quinalphos],55.1
11,CC(=O)[C@H]1CC[C@H]2[C@@H]3CC[C@@H]4C[C@H](O)CC[C@]4(C)[C@H]3CC[C@]12C [Eltanolone],13.6
12,CNC(=O)Oc1ccccc1C(=O)Nc1ccccc1 [Anilamate],> 50
